Experiment [1] in a line: qHTS assay to identify small molecule agonists of the peroxisome proliferator-activated receptor delta (PPARd) signaling pathway - cell viability counter screen (AID 743211). Further: nearly all actives have a fitted effect of over 55% in size. Further: potency means the concentration at half of the fitted maximal effect. The essentials: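 HEK293H PPARd-bla, 3000 cells/well; 5 h preincubation 37C/5% CO2; cpd in DMSO, 17 h 37C; B/G FRET substrate 2 h RT; CellTiter-Glo 30 min RT, luminescence.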
A short description of experiment [2]: qHTS assay to identify small molecule antagonists of the peroxisome proliferator-activated receptor delta (PPARd) signaling pathway - cell viability counter screen (AID 743213). Further: nearly all actives have a fitted effect of over 50% in size. Further: potency means the concentration at half of the fitted maximal effect. In a few lines:
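In this counter screen, HEK293H cells carrying a UAS-beta-lactamase reporter are co-treated with test compounds and 300 nM L165041 (final) for 17 h at 37 C; cell viability is quantified by CellTiter-Glo luminescence.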
On the technique in general: qHTS replaces the single test concentration by a dilution series.

The target in experiment [3] is Peroxisome proliferator-activated receptor delta (Homo sapiens) (UniProt Q03181). As to the kind of experiment: qHTS assay to identify small molecule antagonists of the peroxisome proliferator-activated receptor delta (PPARd) signaling pathway (AID 743215; active means well fitted inhibition curve with a large enough effect in the signal ratio in the repeat runs, not every such curve was filed as active; the % refers to the signal ratio;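 further: cells stimulated with agonist L165041 at 300 nM final during compound exposure; series mostly up to about 62 µM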). The essentials: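 Agonist L165041 (300 nM final) added with compound to PPARd-bla HEK293H UAS-bla reporter cells; 17 h incubation at 37 C. Read-out: LiveBLAzer FRET substrate, 2 h at room temperature, fluorescence intensity.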
Sequence of Peroxisome proliferator-activated receptor delta (Homo sapiens) (Q03181 whole entry, looked up): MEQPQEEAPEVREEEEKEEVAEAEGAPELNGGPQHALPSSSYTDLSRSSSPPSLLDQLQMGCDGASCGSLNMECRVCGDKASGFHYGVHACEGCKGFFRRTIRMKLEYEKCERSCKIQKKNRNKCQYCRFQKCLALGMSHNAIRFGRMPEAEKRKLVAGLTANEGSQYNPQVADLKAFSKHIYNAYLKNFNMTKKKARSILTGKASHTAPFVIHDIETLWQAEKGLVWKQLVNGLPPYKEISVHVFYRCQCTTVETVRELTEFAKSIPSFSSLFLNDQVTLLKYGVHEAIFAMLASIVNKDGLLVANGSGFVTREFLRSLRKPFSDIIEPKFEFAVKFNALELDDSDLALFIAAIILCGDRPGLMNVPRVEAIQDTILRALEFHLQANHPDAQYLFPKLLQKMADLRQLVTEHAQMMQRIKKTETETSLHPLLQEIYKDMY

A short description of experiment [4]: qHTS assay to identify small molecule agonists of the farnesoid-X-receptor (FXR) signaling pathway - cell viability counter screen (AID 743218). Further: nearly all actives have a fitted effect of over 45% in size. Further: potency means the concentration at half of the fitted maximal effect. In a few lines:
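Viability counter screen in the same wells: CellTiter-Glo luminescence, 30 min room-temperature incubation, measured after the beta-lactamase read. Cells were GeneBLAzer FXR-UAS-bla HEK 293T, compound-treated 16 h at 37C.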

Experiment [5] is described as follows: qHTS assay to identify small molecule antagonists of the farnesoid-X-receptor (FXR) signaling pathway - cell viability counter screen (AID 743221; active means well fitted cell-killing curve with a large enough effect in the repeat runs, not every such curve was filed as active; further: nearly all actives have a fitted effect of over 50% in size; further: potency means the concentration at half of the fitted maximal effect). The essentials:
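Luminescence from CellTiter-Glo measures cytotoxicity in GeneBLAzer FXR-UAS-bla HEK 293T cells. Cells were exposed to compounds with 50 uM chenodeoxycholic acid (final) for 16 h at 37 C, in wells also used for the reporter readout.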

The target in experiment [6] is Vitamin D3 receptor (Homo sapiens) (UniProt P11473). As to the kind of experiment: qHTS assay to identify small molecule agonists of the vitamin D receptor (VDR) signaling pathway (AID 743222; calls by dose curve). In a few lines:
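Agonist mode, beta-lactamase reporter: fluorescence from LiveBLAzer B/G FRET substrate (2 h, room temperature) read after 16 h compound treatment at 37 C of VDR-bla cells, which were pre-incubated 4 h after seeding.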

Experiment [7] has the same target. The experiment in a line: qHTS assay to identify small molecule antagonists of the vitamin D receptor (VDR) signaling pathway (AID 743223; active means well fitted inhibition curve with a large enough effect in the signal ratio in the repeat runs, not every such curve was filed as active; the % refers to the signal ratio). In a few lines:
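Antagonist mode uses 1alpha,25-dihydroxyvitamin D3 at 3 nM final as stimulus. VDR-bla cells receive compounds in DMSO, incubate 16 h at 37C, then a beta-lactamase FRET substrate for 2 h at room temperature before fluorescence measurement.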

Experiment [8] has as its target Peroxisome proliferator-activated receptor delta (Homo sapiens) (UniProt Q03181). As to the kind of experiment: qHTS assay to identify small molecule agonists of the peroxisome proliferator-activated receptor delta (PPARd) signaling pathway (AID 743212; calls by dose curve;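 further: HEK293H cells with PPARd UAS beta-lactamase reporter GeneBLAzer system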). The essentials: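 Steps: seed PPARd-bla HEK293H cells; incubate 5 h, 37 C, 5% CO2; add compounds in DMSO; incubate, 37 C; add LiveBLAzer B/G FRET substrate; hold 2 h at room temperature; measure fluorescence.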

Experiment [9] addresses Bile acid receptor (Homo sapiens) (UniProt Q96RI1). As to the kind of experiment: qHTS assay to identify small molecule antagonists of the farnesoid-X-receptor (FXR) signaling pathway (AID 743217; active means well fitted inhibition curve with a large enough effect in the signal ratio in the repeat runs, not every such curve was filed as active; the % refers to the signal ratio). The essentials:
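Antagonist mode: chenodeoxycholic acid at 50 uM final stimulates a UAS-driven beta-lactamase reporter in HEK 293T FXR-bla cells during 16 h, 37C compound exposure. Read-out is FRET substrate fluorescence after 2 h at room temperature.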

For experiment [10] the target is unchanged. The experiment in a line: qHTS assay to identify small molecule agonists of the farnesoid-X-receptor (FXR) signaling pathway (AID 743220; active means well fitted activation curve with a large enough effect in the signal ratio in the repeat runs, not every such curve was filed as active; the % refers to the signal ratio). In a few lines: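 FXR-UAS-bla HEK 293T cells carrying a UAS-driven beta-lactamase reporter were plated for 5 h at 37C/5% CO2, then exposed to DMSO-dissolved Tox21 10K compounds for 16 h at 37C. A LiveBLAzer B/G FRET substrate was loaded for 2 h at room temperature before fluorescence reading.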

Inconclusive results are not listed. Values without a mark were called inactive. Calls of active or inactive are those of the source. Unless noted, the call rests on the fitted dose curve; in most records, active means well fitted curve in the direction sought with a large enough effect in the repeat runs; inconclusive means weak or mixed curves; inactive means no such curve, though single readings can be large; an effect the other way counts as inactive or inconclusive.

Sequence of Vitamin D3 receptor (Homo sapiens) (P11473 whole entry, looked up): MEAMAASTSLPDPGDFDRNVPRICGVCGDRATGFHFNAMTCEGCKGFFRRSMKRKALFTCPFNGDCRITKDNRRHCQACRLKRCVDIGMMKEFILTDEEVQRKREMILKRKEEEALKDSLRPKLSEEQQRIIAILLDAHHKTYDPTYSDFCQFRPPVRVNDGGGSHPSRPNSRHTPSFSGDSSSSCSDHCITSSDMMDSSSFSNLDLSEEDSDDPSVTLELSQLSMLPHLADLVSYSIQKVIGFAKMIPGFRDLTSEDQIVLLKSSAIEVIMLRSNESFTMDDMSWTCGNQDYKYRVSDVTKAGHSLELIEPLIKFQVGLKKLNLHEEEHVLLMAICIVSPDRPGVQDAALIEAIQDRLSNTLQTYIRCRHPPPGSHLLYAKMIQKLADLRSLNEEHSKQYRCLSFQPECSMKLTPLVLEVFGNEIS
Sequence of Bile acid receptor (Homo sapiens) (Q96RI1 whole entry, looked up): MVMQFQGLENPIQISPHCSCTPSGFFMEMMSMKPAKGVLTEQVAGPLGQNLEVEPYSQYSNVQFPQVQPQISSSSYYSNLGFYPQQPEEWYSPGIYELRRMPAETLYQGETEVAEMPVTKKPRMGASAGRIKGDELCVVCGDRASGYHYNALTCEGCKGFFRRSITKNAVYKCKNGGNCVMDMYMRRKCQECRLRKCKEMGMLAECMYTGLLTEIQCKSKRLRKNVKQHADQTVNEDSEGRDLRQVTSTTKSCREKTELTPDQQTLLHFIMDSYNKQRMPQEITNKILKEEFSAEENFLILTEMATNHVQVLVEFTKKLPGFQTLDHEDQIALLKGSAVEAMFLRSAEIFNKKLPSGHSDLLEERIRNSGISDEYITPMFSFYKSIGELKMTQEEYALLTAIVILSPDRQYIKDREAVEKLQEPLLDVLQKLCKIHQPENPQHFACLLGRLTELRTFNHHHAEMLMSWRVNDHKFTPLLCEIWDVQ

In the case of `C=Cc1ccc(OC(C)=O)cc1`, the Potency result in experiment [1], in experiment [2], in experiment [3], in [4] and in experiment [5] was “inactive” in each case. Besides, the result in [6] and in [7] was inactive.
Consider `CC[C@@H](CO)NCCN[C@@H](CC)CO`, for which the Potency result in [1], in experiment [4] and in experiment [5] was “inactive” in each case. Also, in experiment [8], the compound was called inactive.
With `CCCc1nc2c(C)cc(-c3nc4ccccc4n3C)cc2n1Cc1ccc(-c2ccccc2C(=O)O)cc1`, the Potency entry in experiment [1], in experiment [2], in [3], in [4] and in experiment [5] was “inactive” each time. Moreover, the compound was called inactive in experiment [7].
Regarding `CC(=O)OCCC(C)CC(C)(C)C` (configuration not stated), the Potency result in experiment [1], in experiment [2], in [3], in [10] and in experiment [5] was “inactive” in each case. For the same compound, the compound was classed as inactive in experiment [9] and in [6].
For the compound `CC(C)COC(=O)c1ccc(O)cc1`, the Potency entry in experiment [1], in experiment [2], in experiment [3], in [4], in experiment [10] and in experiment [5] was “inactive” in each case. The outcome in [9], in experiment [6] and in experiment [7] was inactive.
Turning to `CC(C)(C)S`, the Potency entry in [1], in [2], in [3], in experiment [4], in experiment [10] and in [5] was “inactive” each time. Moreover, in experiment [9], the outcome was inactive.
Regarding `CSSc1ccoc1C`, the Potency entry in [1], in experiment [2], in [3], in experiment [10] and in [5] was “inactive” throughout. Further, the call in [9] was inactive.
As for `CC1CCCO1` (configuration not stated), the Potency result in [1], in experiment [2], in experiment [3], in experiment [4] and in [5] was “inactive” throughout. The compound was called inactive in experiment [6] and in experiment [7].
Turning to `COC(=O)Nc1nc2ccc(C(=O)C3CC3)cc2[nH]1`, the Potency entry in experiment [1], in [2], in experiment [3], in experiment [4] and in [5] was “inactive” in each case.
For the compound `CCCCCCCCCCCCCCN(C)C`, the Potency entry in experiment [1], in [2], in [4] and in [5] was “inactive” each time. Besides, the call in experiment [6] and in experiment [7] was inactive.
For the compound `CCN(CC)CCNC(=O)c1cc(Cl)c(N)cc1OC`, the Potency entry in experiment [1], in [2], in [4], in experiment [10] and in experiment [5] was “inactive” throughout. Further, the result in experiment [9], in experiment [6] and in [7] was inactive.
For `O=C1NC(=O)c2cccc3cccc1c23`, the Potency result in experiment [1], in [2], in [4] and in [10] was “inactive” throughout. The outcome in experiment [9], in experiment [6] and in experiment [7] was inactive.
For `CNc1c2c(nn1C)CCCC2`, the Potency result in experiment [1], in experiment [2], in experiment [4] and in [5] was “inactive” each time.
Turning to `O=S(=O)(O)CO`, the Potency result in experiment [1], in experiment [2], in experiment [4] and in experiment [5] was “inactive” each time. Also, the call in experiment [6] and in experiment [7] was inactive.
With `Nc1ccn([C@H]2CS[C@@H](CO)O2)c(=O)n1`, the Potency result in [1], in experiment [2], in [4] and in experiment [5] was “inactive” each time.
Take `C[C@H](CS)C(=O)N1CCC[C@H]1C(=O)O`: the Potency result in experiment [1], in experiment [2], in [4] and in experiment [5] was “inactive” in each case.
As to `CCCCCC`, the Potency entry in experiment [1], in [2], in experiment [4], in experiment [10] and in experiment [5] was “inactive” each time. Further, the compound was called inactive in experiment [9].
For `C=CCOC(=O)COCCC(C)C`, the Potency entry in experiment [1], in [2], in experiment [3] and in experiment [5] was “inactive” throughout.
Turning to `O=C(CCS)OCC(COC(=O)CCS)(COC(=O)CCS)COC(=O)CCS`, the Potency result in experiment [1], in experiment [2], in experiment [4], in [10] and in experiment [5] was “inactive” each time. Moreover, the result in experiment [9], in experiment [6] and in [7] was inactive.
As to `CCOc1ncc(F)c(=O)[nH]1`, the Potency entry in experiment [1], in experiment [2], in experiment [4] and in experiment [5] was “inactive” throughout. The compound was classed as inactive in experiment [6] and in [7].
For `CC[C@H]1OC(=O)[C@H](C)[C@@H](O[C@H]2C[C@@](C)(OC)[C@@H](O)[C@H](C)O2)[C@H](C)[C@@H](O[C@@H]2O[C@H](C)C[C@H](N(C)C)[C@H]2O)[C@](C)(O)C[C@@H](C)C(=O)[C@H](C)[C@@H](O)[C@]1(C)O`, the Potency entry in experiment [1], in experiment [2], in experiment [4] and in [5] was “inactive” in each case. The compound was called inactive in experiment [6] and in experiment [7].
Turning to `CN1CCCN(C(c2ccccc2)c2ccc(Cl)cc2)CC1` (configuration not stated), the Potency in experiment [1] was 21.1 µM (active); in [2], 26.6 µM (active); in [4], 29.8 µM (active); in experiment [5], 26.6 µM (active). Moreover, the Potency entry in experiment [10] is “inactive”.
With `COc1ccc(-c2cc(=S)ss2)cc1`, the Potency entry in experiment [1], in [2], in [4] and in [5] was “inactive” each time.
Regarding `CCCCCCCC/C=C/C(=O)O`, the Potency result in experiment [1], in experiment [2], in experiment [4] and in experiment [5] was “inactive” throughout. In addition, the result in [6] was inactive.
For `Cc1cc(CCC(=O)OCCOCCOCCOC(=O)CCc2cc(C)c(O)c(C(C)(C)C)c2)cc(C(C)(C)C)c1O`, the Potency entry in [1], in experiment [2], in experiment [4], in [10] and in experiment [5] was “inactive” in each case. In addition, the compound was classed as inactive in experiment [9].
For `CO[C@@H]1[C@@H](OC)[C@H](C)[C@@](O)(CC(=O)O)O[C@H]1[C@H](C)[C@H]1O[C@@]2(CC[C@@](C)([C@H]3CC[C@@](C)([C@@H]4O[C@@H]([C@H]5O[C@](C)(O)[C@H](C)C[C@@H]5C)C[C@@H]4OC4C[C@H](OC)[C@@H](OC)[C@H](C)O4)O3)O2)C[C@H](O)[C@H]1C` (some centres not stated), the Potency in experiment [1] was 2.98 µM (active); in experiment [2] it was 5.31 µM (active); in experiment [4] it was 9.44 µM (active); in experiment [5], 9.44 µM (active). The Potency result in [10] is “inactive”.
Consider `O=C(O)c1cc(Cl)cc(Cl)c1O`, for which the Potency result in [1], in experiment [2] and in [3] was “inactive” each time. For the same compound, the result in experiment [6] and in experiment [7] was inactive.

The record behind these values is PubChem BioAssay (Tox21).
